In the supplement of paper PMC4894684:
Structures can show the parent of a compound that is named as a salt. ± gives the standard deviation of the averaged measurements.

Tested on: Toxoplasma gondii RH (in HFF)
Experiment: parasite growth relative to the screen mean (all compounds = 100%); higher = less inhibition of parasite growth
Conditions: 5 µM; 72 h; oxygen 21 %
Procedure, shortened: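 RH β-Gal–GFP Toxoplasma at MOI 1:5 was used to infect confluent human foreskin fibroblasts in 96-well plates within 2 h of pin-transferring compounds to 5 µM final. After 72 h at 21% O2, parasite number was determined by CPRG β-Gal assay against standard curves on the same plate. Growth is relative to the screen mean and averaged over two screens, with all compounds = 100%.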

| Compound | parasite growth [%] |
| --- | --- |
| Clc1ccc(N2CCN(Cc3c[nH]c4ncccc34)CC2)cc1 [L-745,870 trihydrochloride] | 72.9 ± 7.7 |
| CC[C@@]1(O)C(=O)OCc2c1cc1n(c2=O)Cc2cc3ccccc3nc2-1 [Camptothecin] | 181 ± 36 |
| O=C(Cc1ccc(Cl)c(Cl)c1)N1CCCCC1CN1CCCC1 (stereo not drawn) | 82.1 ± 15 |
| CCCCC1(C2CCCC2)Cc2cc(OCCCC(=O)O)c(Cl)c(Cl)c2C1=O (stereo not drawn) | 124 ± 5 |
| Clc1ccc(C2=CCCC3CCC2N3)cn1 (stereo not drawn) [UB 165 fumarate] | 106 ± 11 |
| CCN(CC)CCO[C@H]1CC[C@@]2(C)C(=CC[C@@H]3[C@@H]2CC[C@]2(C)C(=O)CC[C@@H]32)C1 | 79.6 ± 24 |
| c1ccc(CC(c2ccccc2)N2CCCCC2)cc1 (racemic) [(±)-1-(1,2-Diphenylethyl)piperidine maleate] | 124 ± 20 |
| CS(=O)(=O)Nc1ccc(Cc2noc(-c3ccc4[nH]cc(CCN)c4c3)n2)cc1 | 124 ± 6.6 |
| N#Cc1ccc(N2CCN(C(=O)COc3ccc4[nH]cc(CCN)c4c3)CC2)cc1 [Donitriptan hydrochloride] | 78.6 ± 12 |
| O=C1CN=C(c2cccc(Br)c2)c2oc3ccccc3c2N1 | 96 ± 4.5 |
| CCCN(CCC)C1CCc2ccc(O)cc2C1 (stereo not drawn) [7-Hydroxy-DPAT hydrobromide] | 67.2 ± 33 |
| COc1cc2c(c(OC)c1OC)-c1ccc(OC)c(=O)cc1[C@@H](NC(C)=O)CC2 [Colchicine] | 115 ± 27 |
| C[C@@H](N)Cc1cnc[nH]1 [(R)-(-)- α-Methylhistamine dihydrobromide] | 107 ± 25 |
| O=c1[nH]c2ccccc2n1CCCN1CCC(n2c(=O)[nH]c3cc(Cl)ccc32)CC1 [Domperidone] | 129 ± 11 |
| C[C@@]12C(=O)OC(=O)[C@]1(C)[C@H]1CC[C@@H]2O1 [Cantharidin] | 68.8 ± 46 |
| CCC(Oc1ccc(Cl)cc1)C(=O)OC1C[C@H]2CC[C@@H](C1)N2C (stereo partly drawn) [SM-21 maleate] | 95.2 ± 2.9 |
| Oc1ccc2c3c1O[C@H]1c4[nH]c5ccccc5c4C[C@@]4(O)[C@@H](C2)N(CC2CC2)CC[C@]314 [Naltrindole hydrochloride] | 148 ± 35 |
| NC(N)=Nc1ccc2[nH]c3c(c2c1)C[C@@]1(O)[C@H]2Cc4ccc(O)c5c4[C@@]1(CCN2CC1CC1)[C@H]3O5 [GNTI dihydrochloride] | 124 ± 2.5 |
| CCCN1CCO[C@@H]2c3cc(O)ccc3OC[C@H]21 | 96 ± 2.6 |

| Compound | parasite growth [%] |
| --- | --- |
| O=c1[nH]oc2c1CCNC2 [THIP hydrochloride] | 119 ± 21 |
| CCCCC/C=C\C/C=C\C/C=C\C/C=C\CCCC(=O)Nc1ccc(O)cc1 | 31.3 ± 14 |
| CCOC(=O)c1ncc2[nH]c3ccc(OCc4ccccc4)cc3c2c1COC | 83.8 ± 31 |
| C=C(C)CN1CC[C@@]23c4c5ccc(O)c4O[C@H]2c2[nH]c4ccccc4c2C[C@]3(O)C1C5 [SDM25N hydrochloride] | 77.5 ± 21 |
| N=C(NCc1ccc(Cl)cc1)SCCCc1c[nH]cn1 [Clobenpropit dihydrobromide] | 106 ± 11 |
| CC(C)NCC(O)c1ccc(N)c(C#N)c1 (stereo not drawn) [Cimaterol] | 130 ± 2.8 |
| Nc1ccncc1 [4-Aminopyridine] | 157 ± 28 |
| CC(C)C[C@H]1C(=O)N2CCC[C@H]2[C@]2(O)O[C@](NC(=O)[C@@H]3C=C4c5cccc6[nH]c(Br)c(c56)C[C@H]4N(C)C3)(C(C)C)C(=O)N12 [Bromocriptine mesylate] | 13.6 ± 8.4 |
| CN(C(=O)Cc1ccc(Cl)c(Cl)c1)[C@H](CN1CCCC1)c1ccccc1 [ICI-199,441 hydrochloride] | 49.6 ± 10 |
| C=CCN1C[C@H](C)N([C@H](c2ccc(C(=O)N(CC)CC)cc2)c2cccc(O)c2)C[C@H]1C | 110 ± 22 |
| Oc1ccc2c3c1O[C@H]1c4c(c5ccccc5n4Cc4ccccc4)C[C@@]4(O)C(C2)N(CC2CC2)CC[C@]314 [N-Benzylnaltrindole hydrochloride] | < 0 |
| O=c1ccc2[nH]cc(C3=CCNCC3)c2[nH]1 | 65.2 ± 3.1 |
| O=C(O)/C=C/CO [trans-4-Hydroxycrotonic acid] | 108 ± 8.3 |
| CCOc1cncc(/C=C/CCNC)c1 [TC 2559 difumarate] | 90.8 ± 7 |
| C#CCOC(=O)C1=CCCN(C)C1 [Arecaidine propargyl ester tosylate] | 137 ± 4.5 |
| Ic1cncc(OC[C@@H]2CCN2)c1 | 137 ± 16 |
| NCCc1c[nH]c2ccc(C(N)=O)cc12 [5-Carboxamidotryptamine maleate] | 158 ± 72 |
| CN(C)CCN(C)CCc1ccc(Cl)c(Cl)c1 [BD 1047 dihydrobromide] | 89.4 ± 30 |
| NC(=S)N/N=C/c1coc2ccccc2c1=O.[Cl][Cu][Cl] | 37.1 ± 24 |
